Measured values as given in PubChem BioAssay (NCI).
The panel holds about 83,000 compounds, 20% with a hit somewhere; the sample as a whole holds those more often.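 96-well plates, one dose, 48 hours. Percent growth reported; active if below 10.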 Calls of active or inactive are those of the source.

Assays:
Assay in all cases: NCI-60 one-dose screen, 48 h (100 = growth as untreated, 0 = no growth, -100 = all killed)
Details in all cases: 10 µM unless noted
NCI-H23 lung = test system: NCI-H23 lung
NCI-H226 lung = test system: NCI-H226 lung
NCI-H322M lung = test system: NCI-H322M lung
HOP-62 NSCLC = test system: HOP-62 NSCLC
NCI-H460 lung = test system: NCI-H460 lung
HOP-92 NSCLC = test system: HOP-92 NSCLC
NCI-H522 lung = test system: NCI-H522 lung
A549/ATCC NSCLC = test system: A549/ATCC NSCLC
786-0 renal = test system: 786-0 renal
COLO 205 colon = test system: COLO 205 colon

Measured: growth

Cc1cc(C2(c3cc(C)c(O)cc3C)OS(=O)(=O)c3ccccc32)c(C)cc1O
inactive: NCI-H23 lung 106% | NCI-H226 lung 106% | NCI-H322M lung 101% | HOP-62 NSCLC 92.2% | NCI-H460 lung 108% | HOP-92 NSCLC 81.7% | NCI-H522 lung 92.2% | A549/ATCC NSCLC 97.2% | 786-0 renal 109% | COLO 205 colon 111%

CC(C)(C)n1cc(-c2ccnc(NCCNS(=O)(=O)c3ccc(Cl)cc3)c2)c(-c2cccc(O)c2)n1
active: COLO 205 colon -7.89%
inactive: NCI-H23 lung 64.7% | NCI-H226 lung 67.5% | NCI-H322M lung 85.3% | HOP-62 NSCLC 84.9% | NCI-H460 lung 28.2% | HOP-92 NSCLC 72% | NCI-H522 lung 68% | A549/ATCC NSCLC 51.8% | 786-0 renal 54.6%

Nc1ncnc2c1c(-c1ccc(Oc3ccccc3)cc1)nn2C[C@@H]1SSC[C@@H]1O
active: NCI-H460 lung -30.5% | HOP-92 NSCLC -4.45% | NCI-H522 lung -22.1%
inactive: NCI-H23 lung 28.8% | NCI-H226 lung 46.7% | NCI-H322M lung 61.8% | HOP-62 NSCLC 48.8% | A549/ATCC NSCLC 22.1% | 786-0 renal 57.5% | COLO 205 colon 33.8%

COc1ccc(C(=O)N2NC(=O)/C(=C/c3ccc(Br)cc3)N=C2c2ccccc2)cc1
inactive: NCI-H23 lung 93.8% | NCI-H226 lung 95.1% | NCI-H322M lung 90.6% | HOP-62 NSCLC 46.6% | NCI-H460 lung 96.9% | HOP-92 NSCLC 64.4% | NCI-H522 lung 85.3% | A549/ATCC NSCLC 87.6% | 786-0 renal 90.4% | COLO 205 colon 105%

CC(C)(C)NCCC(O)c1cc2c(Cl)cc(Cl)cc2c2cc(C(F)(F)F)ccc12 (stereo not given)
active: NCI-H23 lung -78.6% | NCI-H226 lung -73.8% | NCI-H322M lung -54.2% | HOP-62 NSCLC -87.1% | NCI-H460 lung -73.6% | HOP-92 NSCLC -62.1% | NCI-H522 lung -81.8% | A549/ATCC NSCLC -88.2% | 786-0 renal -65.5% | COLO 205 colon -87.3%

c1ccc(Nc2nc(Nc3ccccc3)nc(Nc3ccccc3)n2)cc1
inactive: NCI-H23 lung 86.5% | NCI-H226 lung 89% | NCI-H322M lung 57.3% | HOP-62 NSCLC 90.6% | NCI-H460 lung 78% | HOP-92 NSCLC 60.9% | NCI-H522 lung 84.5% | A549/ATCC NSCLC 79.9% | 786-0 renal 100% | COLO 205 colon 76.1%

C=C1C(=O)O[C@H]2[C@H]1CC/C(Cn1cc(CNC(=O)/C=C/c3c[nH]c4ccccc34)nn1)=C\CC[C@@]1(C)O[C@@H]21
inactive: NCI-H23 lung 100% | NCI-H226 lung 92.5% | NCI-H322M lung 101% | HOP-62 NSCLC 104% | NCI-H460 lung 98.1% | HOP-92 NSCLC 82.9% | NCI-H522 lung 16.4% | A549/ATCC NSCLC 91.6% | 786-0 renal 102% | COLO 205 colon 67.9%

O=C1/C(=C/c2ccc(Cl)cc2)CN(C(=O)CCN2CCC(=NO)CC2)C/C1=C\c1ccc(Cl)cc1
active: NCI-H23 lung -57% | NCI-H226 lung -20.5% | NCI-H322M lung -75% | HOP-62 NSCLC -80.1% | NCI-H460 lung -67% | HOP-92 NSCLC -39.1% | NCI-H522 lung -92.1% | A549/ATCC NSCLC 2.34% | 786-0 renal -76.9% | COLO 205 colon -83.9%

CCOC(=O)NNC(=S)Nc1ccccc1
inactive: NCI-H23 lung 99.5% | NCI-H226 lung 103% | NCI-H322M lung 102% | HOP-62 NSCLC 102% | NCI-H460 lung 108% | HOP-92 NSCLC 93.5% | NCI-H522 lung 100% | A549/ATCC NSCLC 96.3% | 786-0 renal 103% | COLO 205 colon 131%

O=[N+]([O-])c1cccc(-c2nc3sccn3c2-c2ccnc(NCCCNS(=O)(=O)c3ccc(C(F)(F)F)cc3)n2)c1
inactive: NCI-H23 lung 29.7% | NCI-H226 lung 23.8% | NCI-H322M lung 63.1% | HOP-62 NSCLC 50% | NCI-H460 lung 40.2% | HOP-92 NSCLC 53% | NCI-H522 lung 20.8% | A549/ATCC NSCLC 31.3% | 786-0 renal 51.8% | COLO 205 colon 24.7%

COC(OC)c1ccccc1
inactive: NCI-H23 lung 105% | NCI-H226 lung 108% | NCI-H322M lung 103% | HOP-62 NSCLC 99.3% | NCI-H460 lung 117% | HOP-92 NSCLC 79.6% | NCI-H522 lung 101% | A549/ATCC NSCLC 103% | 786-0 renal 95% | COLO 205 colon 107%

COc1ccncc1S(=O)(=O)NC(=O)Nc1ccc(Cl)c(Cl)c1
inactive: NCI-H23 lung 89% | NCI-H226 lung 92.5% | NCI-H322M lung 95% | HOP-62 NSCLC 83.9% | NCI-H460 lung 104% | HOP-92 NSCLC 80.7% | NCI-H522 lung 82.5% | A549/ATCC NSCLC 44.5% | 786-0 renal 94.2% | COLO 205 colon 105%

Cc1nn(-c2ccc([N+](=O)[O-])cc2)c2ncnc(NCCc3ccccc3)c12
inactive: NCI-H23 lung 95.9% | NCI-H226 lung 97.8% | NCI-H322M lung 116% | HOP-62 NSCLC 102% | NCI-H460 lung 91.6% | HOP-92 NSCLC 91.3% | NCI-H522 lung 107% | A549/ATCC NSCLC 99.8% | 786-0 renal 105% | COLO 205 colon 104%

Cc1cc(N/N=C/c2nc(-c3ccc(Br)cc3)oc2C)c2cc(Br)ccc2n1
inactive: NCI-H23 lung 103% | NCI-H226 lung 113% | NCI-H322M lung 82.8% | HOP-62 NSCLC 105% | HOP-92 NSCLC 78.8% | NCI-H522 lung 48% | A549/ATCC NSCLC 32.8% | 786-0 renal 29.2% | COLO 205 colon 99.7%
active: NCI-H460 lung -13.1%
